Source: PubChem
AMA1 RON2 block = qHTS for Inhibitors of AMA1-RON; Towards Development of Antimalarial Drug Lead: Primary Screen | AlphaScreen AMA1-biotinylated RON2 peptide binding | Potency, µM (top dose mostly 58.2 µM), usual class: inhibitors | 360,000 compounds, 0.2% hits | AID 720542, 2013; note: nearly all actives have a fitted effect of over 45% in size
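AMA1 (3D7) with his tag at 25 nM final met compounds first, then biotinylated RON2 peptide at 25 nM; detection used donor plus acceptor beads, 10 µg/mL apiece, read by AlphaScreen after 30 min at room temperature.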
Pf growth 48h = Primary qHTS for delayed death inhibitors of the malarial parasite plastid, 48 hour incubation | P. falciparum luciferase growth in erythrocytes, 48 h | Potency, µM (doses to about 28.7 µM), most hits filed as inhibitors | 310,000 compounds, 5.9% hits
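First compound was added to culture medium, then infected red cells at 0.1% parasitemia and 2% hematocrit (final). After incubation at 37 C under 5% CO2, luciferase detection reagent was dispensed and light output recorded.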
Pf growth 96h = Primary qHTS for delayed death inhibitors of the malarial parasite plastid, 96 hour incubation; P. falciparum luciferase reporter growth, 96 h; Potency, µM (highest dose often 28.7 µM), usual class: inhibitors; 320,000 compounds, 6.9% hits; AID 504834, 2011
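Two parasite generations (96 h, 37 C, 5% CO2) of compound exposure in infected erythrocytes (0.05% parasitemia, 2% hematocrit). Luciferase-reporter P. falciparum; decreased luminescence indicates inhibited growth, aimed at apicoplast-acting delayed death.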
NS1 inh = qHTS Assay for Inhibitors of Influenza NS1 Protein Function; Potency, µM (highest dose often 46.1 µM); 270,000 compounds, 0.4% hits; calls by dose curve; note: actives are rising curves; nearly all actives have a fitted effect of over 50% in size
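Growth recovery, yeast-based: influenza A NS1 expressed in S. cerevisiae causes slow growth, and suppressors are detected by OD600. The parent strain without NS1 is used as positive control.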
Sm TGR inh = qHTS Assay for the Inhibitors of Schistosoma Mansoni Peroxiredoxins. 360,000 compounds, 3% hits. Schistosoma mansoni thioredoxin glutathione reductase (TGR), Q962Y6. purified TGR, DTNB reduction, TNB absorbance 405 nm. Potency, µM (titrated, usually from 114 µM), usual class: inhibitors; note: nearly all actives have a fitted effect of over 60% in size
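TGR 20 nM + NADPH 100 uM (dispensed conc.), cpd preinc 15 min RT; start with NADPH (500 uM addition) then DTNB (15 mM addition). Kinetic TNB absorbance, 405 nm filter. Four-parameter Hill fit across titration.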
A number is an active result; [ ] = another dose, or the depositor's remark. This is a sample that favours compounds with a hit; in the whole collection about 11% have one here. Unless noted, calls come from the whole dose curve; as a rule, active = well fitted curve in the direction sought with a large enough effect; inconclusive = small, poorly fitted or top-dose-only effect, or another doubt; inactive = no such curve, though single readings can be large; an effect the other way counts as inactive or inconclusive.

How did CC(C)NS(=O)(=O)c1ccc(NC(=O)C(C)OC(=O)CCC(=O)c2cccs2)cc1 (centres undefined) do in these assays?
AMA1 RON2 block: inactive; Pf growth 48h: inactive; Pf growth 96h: inactive; Sm TGR inh: inactive

How did COC(=O)c1cc(NS(=O)(=O)c2ccc(N3CCOCC3)c(NC(C)=O)c2)cc(C(=O)OC)c1 do in these assays?
AMA1 RON2 block: inactive; Pf growth 48h: inactive; Pf growth 96h: inconclusive; NS1 inh: inactive; Sm TGR inh: inactive

How did CC(C)C(=O)NNC(=O)c1ccccn1 do in these assays?
AMA1 RON2 block: inactive; Pf growth 48h: inconclusive; Pf growth 96h: 13µM; NS1 inh: inactive; Sm TGR inh: inactive

What do the screens show for `CCCSc1oc(-c2ccco2)nc1S(=O)(=O)c1ccc(Br)cc1`?
Sm TGR inh: inactive

How did O=C(c1ccco1)N1N=C(c2cccs2)CC1c1ccccc1O (centres undefined) do in these assays?
AMA1 RON2 block: inactive; Pf growth 48h: 8.3µM; Pf growth 96h: inconclusive; NS1 inh: inconclusive; Sm TGR inh: inactive

Results for CCOc1cc(C2c3c(-c4ccccc4)n[nH]c3C(=O)N2c2ccc(C(=O)O)cc2)ccc1O (centres undefined) ?
AMA1 RON2 block: inactive; Pf growth 48h: inactive; Pf growth 96h: inactive; Sm TGR inh: 25µM

What do the screens show for `Cc1cc(N2C(=O)C(=O)/C(=C(/O)c3ccc(F)cc3)C2c2ccc(F)cc2)no1` (centres undefined)?
AMA1 RON2 block: inactive; Pf growth 48h: inactive; Pf growth 96h: 0.828µM; NS1 inh: inactive; Sm TGR inh: inactive

How did COc1cccc(/C=N/Nc2ccc([N+](=O)[O-])cc2)c1O do in these assays?
AMA1 RON2 block: inactive; Pf growth 48h: inactive; Pf growth 96h: inactive; NS1 inh: inactive; Sm TGR inh: inactive

How did COC(=O)C1C(=O)C2=C(CC1C)NC(C)=C(C(=O)OC1CCCC1)C2c1ccc(N(C)C)cc1 (centres undefined) do in these assays?
AMA1 RON2 block: inactive; Pf growth 48h: 5.22µM; Pf growth 96h: inactive; NS1 inh: inactive; Sm TGR inh: inactive

How did O=C(CSc1nc(-c2ccncc2)nn1CC(=O)N1CCCCC1)NC1CCCC1 do in these assays?
AMA1 RON2 block: 3.8µM; Pf growth 48h: inactive; Pf growth 96h: inactive; NS1 inh: inactive; Sm TGR inh: 40µM

Results for CCOC(=O)CCCCC(=O)c1[nH]c(=O)[nH]c1CN1CCOCC1 ?
AMA1 RON2 block: 9.47µM; Pf growth 48h: inactive; Pf growth 96h: inconclusive; NS1 inh: inactive; Sm TGR inh: inactive

What do the screens show for `C=C(C)COc1ccc(-c2[nH]ncc2Oc2ccccc2OC)c(O)c1`?
AMA1 RON2 block: inactive; Pf growth 48h: 13µM; Pf growth 96h: inactive; NS1 inh: inactive; Sm TGR inh: inactive

How did O=C(O)CCc1ccc(-c2ccccc2)n1NC(=O)c1ccco1 do in these assays?
AMA1 RON2 block: inactive; Pf growth 48h: inactive; Pf growth 96h: inactive; NS1 inh: inactive; Sm TGR inh: inconclusive

How did CC(C)c1ccc(CNc2ncccn2)cc1 do in these assays?
AMA1 RON2 block: inactive; Pf growth 48h: inactive; Pf growth 96h: inactive; NS1 inh: inactive; Sm TGR inh: inactive

What do the screens show for `COc1ccc(CN(CCC(c2ccco2)C(C)C)C(C)=O)cc1OC` (centres undefined)?
AMA1 RON2 block: inactive; Pf growth 48h: inconclusive; Pf growth 96h: inconclusive; NS1 inh: inactive; Sm TGR inh: inconclusive

What do the screens show for `CCOC(=O)c1ccc2c(c1)n(CC)c(C)[n+]2CC`?
AMA1 RON2 block: inactive; Pf growth 48h: inconclusive; Pf growth 96h: inactive; NS1 inh: inactive

How did CC1CC(C)CN(Cc2nc(N)nc(Nc3ccccc3)n2)C1 (centres undefined) do in these assays?
AMA1 RON2 block: inactive; Pf growth 48h: inconclusive; Pf growth 96h: 10.4µM; NS1 inh: inactive; Sm TGR inh: inactive

How did C[C@@H]1CCC(=O)N(C[C@@H](C)CSc2ccccc2)CC1 do in these assays?
AMA1 RON2 block: inactive; Pf growth 48h: inactive; Pf growth 96h: inactive; NS1 inh: inactive; Sm TGR inh: inactive

How did C#CCNC(=O)C1=C[C@H](c2cn(C(C)=O)c3ccccc23)[C@@H](CCCO)[C@H](OCC)O1 do in these assays?
AMA1 RON2 block: inactive; Pf growth 48h: inactive; Pf growth 96h: inconclusive; NS1 inh: inactive; Sm TGR inh: inactive

What do the screens show for `CCOC(=O)C1=C(CC)Nc2ccccc2N=C1NC(=O)Nc1ccc(Cl)c(Cl)c1`?
AMA1 RON2 block: inconclusive; Pf growth 96h: 2.62µM; NS1 inh: inactive; Sm TGR inh: inactive

What do the screens show for `Cc1c(Cl)cccc1NC(=O)CSc1nnc(CCNC(=O)OC(C)(C)C)o1`?
AMA1 RON2 block: inactive; Pf growth 48h: inactive; Pf growth 96h: 10.4µM; NS1 inh: inactive; Sm TGR inh: inactive

Results for CCN(CC)S(=O)(=O)c1ccc(Nc2cc(C)nc3ncnn23)cc1 ?
AMA1 RON2 block: inactive; Pf growth 48h: 14.7µM; Pf growth 96h: inconclusive; NS1 inh: inactive; Sm TGR inh: inactive

What do the screens show for `Cc1ccc(N2C(=O)C3C4C=CC(CNC(=S)Nc5ccc(F)cc5)(O4)C3C2=O)cc1` (centres undefined)?
AMA1 RON2 block: inactive; Pf growth 48h: inconclusive; Pf growth 96h: inactive; NS1 inh: inactive; Sm TGR inh: 3.2µM

How did CCCC#Cc1ccc2c(c1)O[C@H](CN(C)S(=O)(=O)c1cccc(OC)c1)[C@H](C)CN([C@H](C)CO)S2(=O)=O do in these assays?
AMA1 RON2 block: inactive

How did COc1cc(NC(=S)Nc2cccnc2)cc(OC)c1 do in these assays?
AMA1 RON2 block: inactive; Pf growth 48h: inconclusive; Pf growth 96h: inactive; NS1 inh: inactive; Sm TGR inh: 44.7µM

Results for Cc1ccc(C(C)C)c(OCCCn2c(=O)oc3ccccc32)c1 ?
Sm TGR inh: inactive

How did Cc1cc(NC(=O)c2ccc(COc3ccc(Cl)c(C)c3)o2)no1 do in these assays?
AMA1 RON2 block: inactive; Pf growth 48h: inactive; Pf growth 96h: 9.28µM; NS1 inh: inactive; Sm TGR inh: inactive

Results for CCOC(=O)[C@]12CCCC=C1N(Cc1ccccc1)C(=O)[C@H](CC(=O)N1CCN(C(=O)c3ccco3)CC1)C2 ?
AMA1 RON2 block: inactive

How did O=C1C(=O)c2ncccc2-c2cccnc21 do in these assays?
Pf growth 48h: 0.675µM; Pf growth 96h: inactive

Results for Cc1cccc(C)c1Nc1nnc(SC/C(O)=C(\C#N)c2nc3ccccc3[nH]2)s1 ?
AMA1 RON2 block: inactive; Pf growth 48h: inconclusive; Pf growth 96h: inconclusive; NS1 inh: inconclusive; Sm TGR inh: inactive

Results for O=C(Nc1cccnc1)c1ccc2c(c1)C(=O)N(Cc1cccnc1)C2=O ?
AMA1 RON2 block: inactive; Pf growth 48h: inactive; Pf growth 96h: 9.3µM; NS1 inh: inactive; Sm TGR inh: inactive

What do the screens show for `O=C(O)/C=C/C(=O)Nc1ccccc1SC(F)(F)C(F)(F)C(F)(F)F`?
AMA1 RON2 block: inactive; Pf growth 48h: inactive; Pf growth 96h: inactive; NS1 inh: inactive; Sm TGR inh: 45µM

How did COC(=O)CN1C(=S)N(c2ccc(F)cc2)C(=O)C1CC(=O)Nc1ccc(F)cc1 (centres undefined) do in these assays?
AMA1 RON2 block: inconclusive; Pf growth 48h: 10.4µM; Pf growth 96h: inconclusive; NS1 inh: inactive; Sm TGR inh: inactive
